Measured values published in PubChem BioAssay AID488890 (Southern Research Specialized Biocontainment Screening …, 2010).
In all, about 320,000 compounds went through this assay and about 1,300 (0.41%) were called active. About 3% were inconclusive and are not listed. The rule behind the calls is not given here. These entries were drawn from the full list. Results with a measured potency or affinity are listed apart.

experiment: growth inhibition of non-replicating M. tuberculosis (AID 488890); settings: Mycobacterium tuberculosis non-replicating, at 25 µM, stronger effect = higher value;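 note: plate controls were DMSO cells for no effect and high antibiotic wells for full effect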

SMILES	inhibition
CCOc1ccc2oc(C(=O)OCC(=O)NC3CCCC3)c(C)c2c1	9.82%
O=C(c1ccc2c(c1)CCN2S(=O)(=O)c1ccccc1)N1CCN(c2ccc(F)cc2)CC1	18.7%
NC(=O)c1sc2nc(N3CCOCC3)c3c(c2c1N)CCCC3	3.31%
CCN(CC)CCOC(=O)C(Cc1ccco1)Cc1cccc2ccccc12 (stereo unspecified)	12.1%
COc1ccc2c(c1OC)C(=O)OC2Nc1nc(-c2cc3ccccc3oc2=O)cs1 (stereo unspecified)	2.83%
COc1cc(S(=O)(=O)N2CCOCC2)cc(C(=O)OCC(=O)NC2CCCCC2)c1OC	-1.4%
O=C(/C=C/c1cc([N+](=O)[O-])ccc1OC(F)F)Nc1cccc(OC(F)F)c1	0.25%
COCCn1c(=NC(=O)CSCC(=O)N2CCOCC2)sc2ccccc21	-8.23%
Cn1cccc1C(=O)OCC(=O)Nc1cccc(S(=O)(=O)N2CCOCC2)c1	-0.69%
COC(=O)C1=C(c2ccc(OC)c(OC)c2)C[C@@H]2CC[C@H]1N2C(=O)NCc1cc(C)oc1C(F)(F)F	-13.9%
Oc1cccc(Nc2nc(-c3ccccc3Cl)nc3ccccc23)c1	1.57%
CC(=O)Nc1cccc(NC(=O)c2cc3ccccc3o2)c1	32.4%
O=C(O)c1ccc(NC(=O)c2cc3ccccc3o2)cc1	19.5%
O=C(Nc1ccccc1)c1ccc(OC(=O)c2cc3ccccc3o2)cc1	45.2%
Cc1ccc(C)c(NC(=O)c2cc3ccccc3o2)c1	75.5%
CC(C)C(=O)Nc1cccc(NC(=O)c2cc3ccccc3o2)c1	2.48%
Cc1ccnc(NC(=O)c2oc3ccccc3c2C)c1	20.3%
O=C(COC(=O)c1cc2ccccc2o1)c1ccccc1	51.9%
O=C(Nc1ccc(NC(=O)c2cc3ccccc3o2)cc1)c1ccco1	2.59%
O=C(CSCc1cnn(-c2ccccc2)c1-n1cccc1)N1CCN(Cc2ccccc2)CC1	2.12%
C=CC[C@@H](CC(=O)N[C@H](CO)Cc1ccccc1)C(=O)N[C@@H](COC(=O)[C@@H](CC=C)CC(=O)OC(C)(C)C)Cc1c[nH]c2ccccc12	61%
CCN(Cc1ccccc1)C(=O)CSc1nc(C)cc(=O)[nH]1	10.7%

SMILES	inhibition
Nc1c(C(=O)Nc2cccc(F)c2)nnn1-c1cccc(C(F)(F)F)c1	-17.3%
COc1cc(C[C@@H]2C(=O)OC[C@H]2Cc2ccc(OC)c(OC)c2)ccc1O	-6.61%
O=S(=O)(NCC(c1ccco1)N1CCCCC1)c1ccccc1C(F)(F)F (stereo unspecified)	5.94%
Cc1ccc(C(=O)N(C)CCOc2ccccc2)cc1S(=O)(=O)N1CCCCC1	14.5%
O=C(NC1CCCCC1)C(c1cccs1)N(CCCN1CCOCC1)C(=O)c1ccc(-c2ccccc2)[nH]1 (stereo unspecified)	44.4%
COc1ccc(NC(=O)c2cc3ccccc3o2)cc1OC	53.8%
CC(=O)c1ccc(NC(=O)c2cc3ccccc3o2)cc1	76.8%
Cc1ccc(C2=NN(CCC(=O)NCc3ccc4c(c3)OCO4)C(=O)CC2)cc1	4.59%
COCCN(C(=O)C1CCCO1)c1c(N)n(CC(C)C)c(=O)[nH]c1=O (stereo unspecified)	-18.2%
NC(=S)N/N=C/c1c(O)c(Br)cc2oc3c(c12)CCCC3	56.5%
Oc1ccc2oc3c(c2c1C=NCc1ccncc1)CCCC3	3.96%
Cc1nnc(SCC(=O)NNC(=O)c2ccco2)n1-c1cccc(Cl)c1	-5.26%
CCC(CC)C(=O)N=C1SC2CS(=O)(=O)CC2N1CCc1ccc(OC)c(OC)c1 (stereo unspecified)	-2.38%
Cn1nnnc1Sc1ncnc2scc(-c3ccc(-c4ccccc4)cc3)c12	77%
Cn1nnnc1Sc1ncnc2scc(-c3ccccc3)c12	48.6%
Nc1nc(SCCO)[nH]c(=O)c1NC(=O)c1ccco1	-5.12%
CCCCCN(C(=O)CCC(=O)OCCOc1ccccc1)c1c(N)n(CCCC)c(=O)[nH]c1=O	-0.11%
CCN1CCN(C(=O)c2cc3cc4ccc(OC)cc4nc3s2)CC1	18.5%
CCCCN(C)C(=O)c1cc2cc3ccc(OC)cc3nc2o1	71.6%
O=c1[nH]c(C2C3CC4CC(C3)CC2C4)nc2ccccc12 (stereo unspecified)	21.6%
COc1ccc(C(CC(=O)N2CCCC(C)C2)c2c(OC)cc(OC)c3ccc(=O)oc23)cc1 (stereo unspecified)	28.4%
Cc1ccc(S(=O)(=O)Nc2ncnc3ccccc23)cc1	-1.77%

SMILES	inhibition
CCCCn1c(SCC(=O)NCc2ccco2)nc2cc(S(N)(=O)=O)ccc21	1.57%
COc1ccc(C2=NN(C(=O)CSc3nc(=O)n4cc(C)ccc4n3)C(c3ccc(C)cc3)C2)cc1 (stereo unspecified)	38.7%
Cc1ccc2cc(C3CC(c4ccco4)=NN3C(=O)CCC(=O)O)c(Cl)nc2c1 (stereo unspecified)	2.6%
CCOC(=O)c1c(C)c(C(=O)NC(C)COC)c(C)n1CC (stereo unspecified)	-4.24%
N#Cc1c(-c2ccc(Cl)cc2)nc2n(c1=O)CCCS2	4.51%
O=c1c(C(c2ccc(Cl)cc2)c2c(O)nc3n(c2=O)CCCS3)c(O)nc2n1CCCS2	8.19%
O=C(N/N=C/c1cccn1-c1ccc([N+](=O)[O-])cc1)c1cccnc1	-10.5%
O=C(N/N=C/c1ccc([N+](=O)[O-])cc1)c1cccnc1	-3.53%
O=C(N/N=C/c1ccc(O)c([N+](=O)[O-])c1)c1ccncc1	56.1%
Cc1ccc(C(=O)N/N=C\c2sccc2C)cn1	-5.99%
Cc1ccc(/C=N\NC(=O)c2cncc(Br)c2)o1	46.2%
O=C(N/N=C/c1ccccc1[N+](=O)[O-])c1ccncc1	35.4%
O=C(N/N=C/c1ccc(-c2ccccc2[N+](=O)[O-])o1)c1cncc(Br)c1	11.6%
Cc1ccc(C(=O)N/N=C\c2ccc([N+](=O)[O-])o2)cn1	70.4%
CCOc1ccc(C(=O)NC2CCN(C(=O)Nc3ccc(F)cc3)CC2)cc1	-4.31%
CN(c1ccccc1)S(=O)(=O)c1ccc(Cl)c(C(=O)NC2=NCCS2)c1	27.5%
O=C(Nc1nnc(C23CC4CC(CC(C4)C2)C3)s1)c1ccc(N2C(=O)CCC2=O)cc1	13.4%
COc1cc(NC(=S)N2CCOCC2)c(OC)cc1Cl	1.57%
CCOc1ccccc1NC(=O)C1CCCCN1S(=O)(=O)c1ccc(F)cc1 (stereo unspecified)	14.8%
COc1ccc(/C=C2\C(=O)NC(=O)N(Cc3ccccc3)C2=O)c(OC)c1OC	-15.4%
O=C(NCC(=O)N1CCN(Cc2ccc3c(c2)OCO3)CC1)c1ccccc1F	6.65%
N#C/C(N)=C(/C#N)N=Cc1cccc(Cl)c1	8.31%
